High-throughput results from PubChem BioAssay.
The list is not random: actives were taken first. Their share in the collection is about 9.3%.
FLuc modulator: inhibits or activates purified firefly luciferase, miR-21 counter-screen | P08659 | purified FLuc, Km substrates, luminescence inhibition | actives 6.9% (n = 360,000) | Potency, µM (highest dose often 57.5 µM), without a hit: at the highest dose activity change, negative = inhibition, actives largely listed as inhibitors | AID 588342;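 also: plate controls were vehicle for no effect and reference inhibitor for full effect; nearly all actives have a fitted effect of over 55% in size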
Target sequence (P08659 whole entry, looked up): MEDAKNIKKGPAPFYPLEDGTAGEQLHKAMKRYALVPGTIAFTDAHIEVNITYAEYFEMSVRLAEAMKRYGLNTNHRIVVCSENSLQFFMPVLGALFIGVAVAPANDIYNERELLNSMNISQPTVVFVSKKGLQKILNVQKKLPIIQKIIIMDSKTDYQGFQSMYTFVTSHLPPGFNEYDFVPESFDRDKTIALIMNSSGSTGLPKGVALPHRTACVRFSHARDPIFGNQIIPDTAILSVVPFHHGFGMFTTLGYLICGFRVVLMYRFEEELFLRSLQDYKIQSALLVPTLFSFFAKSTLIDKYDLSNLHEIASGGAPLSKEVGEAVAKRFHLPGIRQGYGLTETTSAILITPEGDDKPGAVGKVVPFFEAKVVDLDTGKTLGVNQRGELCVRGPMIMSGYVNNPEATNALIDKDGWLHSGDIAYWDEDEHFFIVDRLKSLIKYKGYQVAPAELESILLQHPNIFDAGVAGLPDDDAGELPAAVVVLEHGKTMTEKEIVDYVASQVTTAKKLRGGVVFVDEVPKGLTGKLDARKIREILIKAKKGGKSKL
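Biochemical qHTS of compounds, final roughly 60 µM downward over six points, against 10 nM purified firefly luciferase using Km concentrations of substrates (10 uM D-luciferin, 10 uM ATP) in Tris acetate pH 7.5 buffer; luminescence output.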
SMN2 splice enh: increases expression of the SMN2 splice variant. HEK293 SMN2-luciferase splicing reporter, luminescence, 30-36 h. Potency, µM (series often up to 46.1 µM), for inactives: top-dose activity change, positive = activation, actives largely listed as activators. actives 2.8% (n = 210,000); also: % of control where 0% means no effect; nearly all actives have a fitted effect of over 55% in size
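qHTS luciferase splicing reporter: luminescence rises when SMN2 exon 7 is included in transfected HEK293 cells. Compound exposure lasted 30-36 h at 37C, with 4.5 mM final sodium butyrate as control, followed by a ONE-Glo read.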
NPC1 promoter act: NPC1 promoter activation; actives 2.4% (n = 320,000); Huh7 NPC1 promoter luciferase reporter, 24 h; Potency, µM (top dose mostly 9.22 µM), for the others: top-dose activation, hits mostly activators; AID 485313; also: % of control where 0% means no effect; nearly all actives have a fitted effect of over 60% in size
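Stably transfected Huh7 (NPC1 promoter→luciferase), 1500 cells/well in Opti-MEM + 10% FBS, 2 h settle, then compound 24 h at 37 °C. Luminescence after 10 min with Amplite reagent.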
Rab9 prom act: activators of Rab9 promoter. Huh7 Rab9 promoter-luciferase reporter, luminescence, 24 h. Potency, µM (series often up to 9.22 µM), for the others: at the highest dose activation, negative = inhibition, usual class: activators. actives 2.8% (n = 320,000). AID 485297; also: % of control where 0% means no effect; nearly all actives have a fitted effect of over 60% in size
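Huh7 reporter line, Rab9 promoter upstream of luciferase. Compound exposure 24 h at 37 °C in reduced-serum medium with 10% FBS. Read-out: luminescence.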
ELG1 DNA repair: blocks ELG1-dependent DNA repair in HEK293T cells; HEK293T ELG1-luciferase reporter, luminescence, 16 h; DNA damage induced by 5-fluorouridine; Potency, µM (doses to about 46.1 µM), for inactives: at the top dose activity change, negative = inhibition, most hits filed as inhibitors; actives 2.3% (n = 330,000); also: % is scaled to controls: 0 for no effect and ±100 for the full control effect; nearly all actives have a fitted effect of over 55% in size
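Overnight (16 hr) co-exposure of 2,000 cells/well to 5-fluorouridine and compound at 37 °C preceded detection. Luciferase was quantified via ONE-Glo luminescence; loss of signal denotes inhibition.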
ELG1 genotoxic: induces genotoxicity in HEK293T cells with luciferase-tagged ELG1; HEK293T ELG1-luciferase reporter, luminescence, 16 h; Potency, µM (doses to about 46 µM), without a hit: at the highest dose activity change, positive = activation, most hits filed as activators; actives 1.3% (n = 330,000); also: % of control where 0% means no effect; nearly all actives have a fitted effect of over 60% in size
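Cells (2,000/well) expressing the ELG1-luciferase fusion are dosed by pin tool and kept 16 hr at 37 °C, 5% CO2. Signal comes from ONE-Glo luciferase reagent after 30 min at room temperature.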
* hit, by the source's call; ? = inconclusive; / = no result given; [ ] = remark or other dose. Calls follow the shape of the dose curve; as a rule, active = well fitted curve in the direction sought with a large enough effect; inconclusive = small, poorly fitted or top-dose-only effect, or another doubt; inactive = no such curve, though single readings can be large; an effect the other way counts as inactive or inconclusive. Potency is read from the fitted curve at half-maximal effect.

SMILES | FLuc modulator | SMN2 splice enh | NPC1 promoter act | Rab9 prom act | ELG1 DNA repair | ELG1 genotoxic
COc1ccc(CCNC(=O)c2c(N)n(CCN3CCOCC3)c3nc4ccccc4nc23)cc1OC | -8.0% | -13.3% | 0.4% | 0.6% | 16.4µM* | -2.7%
O=c1[nH]c(=O)n(CC2CCCO2)c(O)c1/C=C1\C=Nc2ccccc21 (configuration not stated) | 16.9µM* | 11.1% | 0.9% | 0.5% | ? | 0.4%
O=C(O)[C@@H]1CSC(c2cccnc2)N1 (some centres not stated) | / | 2.0% | / | / | / | /
C[As+](C)(c1ccc(Br)c([N+](=O)[O-])c1)c1ccc(Br)c([N+](=O)[O-])c1.O=[N+]([O-])O | / | -1.4%[9.22 µM] | / | / | / | /
Nc1c(C(=O)NCCCc2ccccc2)c2nc3ccccc3nc2n1Cc1cccs1 | 0.0% | 22.0% | -0.6% | -1.4% | 14.6µM* | -12.6%
C[C@H]1[C@H](OC(=O)CCC(=O)NCc2ccc(C(=O)O)cc2)O[C@@H]2O[C@@]3(C)CC[C@H]4[C@H](C)CC[C@@H]1C24OO3 | -2.7% | / | -26.0% | -22.0% | ? | -5.1%
NC(=O)c1ncn([C@H]2O[C@@H](CO)[C@@H](O)[C@@H]2O)n1 | / | 3.8%[20.6 µM] | / | / | / | /
CCC(=NCc1ccc2c(c1)OCO2)c1c(O)n(C2CCCCC2)c(=O)[nH]c1=O | -1.6% | -83.8% | -7.8% | -5.6% | 20.6µM* | 13.0%
Cc1cc(/C=C2/C(=O)NC(=O)N(Cc3ccco3)C2=O)c(C)n1-c1ccccc1 | 5.36µM* | -28.0% | 1.0% | -0.4% | 11.2% | 5.8%
CCn1c(O)c(N=Nc2cccc(S(=O)(=O)N3CCOCC3)c2)c(=O)n(CC)c1=S | -1.5% | / | -0.2% | -1.1% | 18.3µM* | -5.3%
O=C(O)[C@H](Cc1cnc[nH]1)N1C(=O)c2ccccc2C1=O | / | -3.0%[9.22 µM] | / | / | / | /
COc1ccc(-n2c(/C=C3\C(=O)Nc4ccccc43)nc3ccccc3c2=O)cc1 | -3.5% | -12.8% | -3.7% | -2.0% | 17.3% | 0.4%
COc1ccc(-n2nc(C(=O)NCC(=O)N3CCC4(CC3)OCCO4)c3ccccc3c2=O)cc1 | 1.07µM* | / | ? | ? | ? | ?
NNC(=O)c1ccc(O)cc1 | -3.2% | -14.6% | 7.6%[46.1 µM] | 7.5%[46.1 µM] | 27.5% | 9.1%
CC(C)C(=O)c1cn(Cc2ccc(C#N)cc2)c2ccccc12 | -5.4% | -6.3% | -0.9% | 0.9% | 18.4µM* | -4.1%
Nc1nc(=S)c2ncn([C@H]3O[C@@H](CO)[C@@H](O)[C@@H]3O)c2[nH]1 | / | -49.9%[20.6 µM] | / | / | / | /
CC(C)c1nccn1Cc1ccc(Cl)cc1Cl | / | -34.1%[9.22 µM] | / | / | / | /
COc1cc2c(cc1OC)[C@@H]1C(=O)c3ccc(OC)c(CC=C(C)C)c3OC1CO2 (some centres not stated) | / | -54.6% | / | / | / | /
COc1ccc(C(=O)CCNc2ccc(F)cc2)cc1 | ? | / | ? | 2.82µM* | ? | ?
CCOC(=O)c1sc(=NC(=O)c2ccc(C)c(C)c2)n(C)c1C | ? | -42.2% | 3.16µM* | 2µM* | ? | 11.6µM*
CCn1c(O)c(N=Nc2ccc(S(=O)(=O)N3CCOCC3)cc2)c(=O)n(CC)c1=S | 0.0% | / | -0.8% | 0.3% | ? | -6.9%
CC(=O)c1cn(Cc2ccc(C#N)cc2)c2ccccc12 | -1.9% | -17.4% | -7.2% | 1.7% | 8.9% | -6.9%
O=C(CN1CCCCC1)c1ccccc1Cl | 19µM* | -7.5% | 3.0% | 13.5% | ? | 3.7%
Cc1noc(C(=O)Nc2sc3c(c2C#N)CCC3)c1Cl | 15.1µM* | -62.3% | 26.7% | 14.8% | 5.7% | 2.0%
CCC12CCN(CCc3ccc([N+](=O)[O-])cc3)CC1Oc1c(O)cccc12 (configuration not stated) | 2.2% | / | / | / | / | /
Cn1nc(OC(=O)Nc2ccccc2)cc1C(F)(F)F | 16.9µM* | 17.4% | ? | 28.8% | ? | 13.1%
